Data from PubChem BioAssay (NCATS).
Inconclusive results are not listed. Calls of active or inactive are those of the source. Unless noted, calls come from the whole dose curve; as a rule, active = well fitted curve in the direction sought with a large enough effect; inconclusive = small, poorly fitted or top-dose-only effect, or another doubt; inactive = no such curve, though single readings can be large; an effect the other way counts as inactive or inconclusive.

Columns and labels:
[1] = NS1 protein of Zika virus - qHTS assay to identify small molecule inhibitors in human HEK 293 cells (AID 1347053);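 note: plate controls were infected untreated cells for no effect and uninfected cells for full effect; nearly all actives have a fitted effect of over 55% in size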
Outline: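 HEK 293; 20 h pre-culture, 37 C/5% CO2; cpd 1 h pre-infection; ZIKV MR766, MOI = 0.5, 24 h, 37 C; TR-FRET NS1 readout (two anti-NS1 Abs); norm. to no-virus vs infected.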

[2] = molecular target: T1, Tyrosine-protein phosphatase non-receptor type substrate 1 (Homo sapiens) + Leukocyte surface antigen CD47 (Homo sapiens) (UniProt P78324+Q08722); assay: CD47-SIRPalpha protein protein interaction - LANCE assay qHTS validation (AID 1347057; active = well fitted curve in the direction sought with a large enough effect in the signal ratio, with a control signal flat, not every such curve was filed as active; the % refers to the signal ratio; note: potency is the fitted concentration of half-maximal effect)
Outline: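 First, His-tagged CD47 and Eu-labelled anti-His antibody met the compound for 30 min; next, site-specifically biotinylated SIRPalpha was added for 30 min; finally streptavidin-APC was added before reading the TR-FRET ratio.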

[3] = molecular target: T1, Tyrosine-protein phosphatase non-receptor type substrate 1 (Homo sapiens) + Leukocyte surface antigen CD47 (Homo sapiens); assay: CD47-SIRPalpha protein protein interaction - Alpha assay qHTS validation (AID 1347059);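 note: bead proximity luminescence from CD47 binding SIRPalpha after compound preincubation with SIRPalpha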; note: potency is the fitted concentration of half-maximal effect
Outline: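 Binding is measured by AlphaScreen proximity: Ni-NTA acceptor beads capture His-CD47, streptavidin donor beads capture biotin-SIRPalpha. Each of three additions (SIRPalpha with compound, CD47, beads) incubates 30 min at room temperature protected from light.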

[4] = molecular target: Parathyroid hormone/parathyroid hormone-related peptide receptor (Homo sapiens) (UniProt Q03431); assay: qHTS for PTHR1 Agonists: Optimization Screen against the NCGC LOPAC library (AID 1347079);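 note: GloSensor cAMP luminescence in HEK-293 GP2 cells expressing human PTHR1 with IBMX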; note: potency is the fitted concentration of half-maximal effect
Outline: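 Agonist readout: GloSensor cAMP luminescence, read after 15 min at room temperature. HEK-293-derived GP2 line carries PTHR1; compounds tested as a titration for 1 hr at 37C in presence of IBMX. M-PTH (1-15) served as control.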

[5] = molecular target: N-terminal Xaa-Pro-Lys N-methyltransferase 1 (Homo sapiens) (UniProt Q9BV86); assay: qHTS Assay for Inhibitors of N-terminal methyltransferase 1 (NTMT1): LOPAC validation of the NTMT1 SAHH-coupled ThioGlo3 Assay (AID 1347143);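 note: SAH from peptide methylation measured as thiol fluorescence via SAHH coupling and ThioGlo3; nearly all actives have a fitted effect of over 70% in size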; note: potency is the fitted concentration of half-maximal effect
Outline: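 Inhibition of NTMT1 methylation of peptide SPKRIA is followed by converting SAH with SAHH and labelling the released thiol with ThioGlo3. Plates are read at 340/450nm before and 30 min after reagent addition, both at room temperature.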

[6] = test system: Zika virus NS2B-NS3 protease (unlinked); assay: Optimization of GU AMC qHTS for Zika virus inhibitors: Unlinked NS2B-NS3 protease assay (AID 1347151); note: nearly all actives have a fitted effect of over 80% in size; note: potency is the fitted concentration of half-maximal effect
Outline: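 Fluorescence gain (340/450 nm) over 15 min at room temperature, ~20% conversion, gave percent inhibition fitted to a 4-parameter Hill equation; enzyme was unlinked NS2B-NS3 (25 nM final), pH 8.0 Tris buffer.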

[7] = test system: Zika virus NS2B-NS3 protease; assay: Primary screen GU AMC qHTS for Zika virus inhibitors (AID 1347154); note: nearly all actives have a fitted effect of over 70% in size; note: potency is the fitted concentration of half-maximal effect
Outline: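 Fluorogenic AMC-substrate cleavage by noncovalent NS2B-NS3 protease complex (25 nM, pH 8.0 Tris buffer with Tween 20) followed for 15 minutes at room temperature (~20% conversion). Percent inhibition from ex340/em450 signal change, fitted by 4-parameter Hill equation.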

[8] = molecular target: T1, Tyrosine-protein phosphatase non-receptor type substrate 1 (Homo sapiens) + Leukocyte surface antigen CD47 (Homo sapiens); assay: CD47-SIRPalpha protein protein interaction - HTRF assay qHTS validation (AID 1347058; active = well fitted curve in the direction sought with a large enough effect in the signal ratio, not every such curve was filed as active; the % refers to the signal ratio;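 note: recombinant soluble extracellular CD47 with His tag and biotinylated SIRPalpha domains; 0% is about no effect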)
Outline: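 TR-FRET read (Ch1/Ch2 ratio) of soluble extracellular CD47 and Avi-biotinylated SIRPalpha domains in PBS pH 7.4 with 0.05% IGEPAL; 7-point compound titration. Sequential 30 min room-temperature steps; non-biotinylated SIRPalpha as control inhibitor.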

[9] = molecular target: Lysine-specific demethylase 5B (Homo sapiens) (UniProt Q9UGL1); assay: Optimization screen for KDM5B Histone Demethylases FDH coupled qHTS against the LOPAC library (AID 1347166); conditions: KDM5B demethylation, FDH-coupled NADH fluorescence (FDH is formaldehyde dehydrogenase); at 57.5 µM (top of the series); note: 0% is about no effect
Outline: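 KDM5BDeltaAP (200nM final) preincubated 10 min with compound, then 12.5uM H3K4Me3, 25uM a-ketoglutarate, ascorbate, Fe(II), NAD+ and FDH added; 50mM HEPES pH 7.5, 0.01% Tween-20. NADH fluorescence (340/450 nm) change over 30 min, room temperature.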

[10] = test system: Zika virus NS2B-NS3 protease (linked construct); assay: Confirmatory screen NINDS AMC qHTS for Zika virus inhibitors (AID 1347152);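 note: top concentration of the series differs between compounds; 0% = no-inhibitor control and -100% = no-enzyme control; nearly all actives have a fitted effect of over 70% in size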
Outline: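 IC50s from 4-parameter Hill fits of percent inhibition, based on AMC fluorescence gain (340/450 nm) over 15 min with 10 microM Bz-Nle-KRR-AMC. Enzyme: 1 nM linked NS2B-NS3 in Tris-HCl pH 8.0; 15-min compound preincubation.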

[11] = test system: Zika virus NS2B-NS3 protease (unlinked complex); assay: Confirmatory screen GU AMC qHTS for Zika virus inhibitors (AID 1347153);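 note: percent inhibition with 0% = no inhibitor control and 100% = no enzyme control; nearly all actives have a fitted effect of over 70% in size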
Outline: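 Unlinked enzyme 25 nM, Tris pH 8.0/0.01% Tween 20; cpd 15 min RT, dark; + AMC substrate 10 µM (Km 18.3 µM); 340/450 nm read at t0 and 15 min; % inhibition → 4-param fit.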

[12] = test system: Zika virus NS2B-NS3 protease (linked); assay: 384 well plate NINDS AMC confirmatory qHTS for Zika virus inhibitors (AID 1347163); note: nearly all actives have a fitted effect of over 50% in size; note: potency is the fitted concentration of half-maximal effect
Outline: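 Linked NS2B-NS3 protease (final 5 nM, 30 nM or 60 nM) was preincubated with compounds (final up to 1 mM) for ~15 minutes. Ac-VKTGKR-AMC substrate (final 30 microM) then reacted for 25 minutes at room temperature in the dark. Fluorescence (ex 355/em 460 nm) was normalized to no-enzyme and no-inhibitor controls.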

[13] = HepG2 cells viability qHTS for Zika virus inhibitors (AID 1347168); note: % is set by controls: 0 for no effect and ±100 for the full control effect
Outline: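 Compounds were tested in concentration series on cells grown in DMEM containing 4% FBS. After 24 to 48 hours, cellular ATP was measured by luminescence with CellTiter Glo.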

[14] = Confirmatory screen NINDS Rhodamine qHTS for Zika virus inhibitors (AID 1347161); note: nearly all actives have a fitted effect of over 60% in size; note: potency is the fitted concentration of half-maximal effect
Outline: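 Purified linked NS2B-NS3 protease (NS2B hydrophilic domain joined to NS3 protease by flexible linker), 25 nM in 10 mM Tris-HCl pH 8.0, 0.01% Tween 20. Compounds titrated, 15 min preincubation at room temperature; 1.5 microM Rhodamine110 substrate, FITC fluorescence change over 15 min.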

[15] = Tertiary RLuc qRT-PCR qHTS assay for Zika virus inhibitors (AID 1347169); note: top concentration of the series differs between compounds; % is set by controls: 0 for no effect and ±100 for the full control effect; nearly all actives have a fitted effect of over 55% in size
Outline: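 Orthogonal cell-based readout: luminescence measured 1-1.5 hrs after adding live-cell Renilla substrate to Vero cells that had been infected with ZIKV-RLuc (MOI 1-2) post-compound, incubated 48-72 hrs at 37 degrees C.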

[16] = test system: Zika virus NS2B-NS3 protease (linked construct); assay: 384 well plate NINDS Rhodamine confirmatory qHTS for Zika virus inhibitors (AID 1347164);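 note: fluorescence from protease cleavage of Ac-LKRR-rhodamine 110 substrate; potency is the fitted concentration of half-maximal effect; nearly all actives have a fitted effect of over 65% in size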
Outline: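 Fluorescence at 485/538 nm was measured 25 minutes after adding 10 microM Ac-LKRR-Rd substrate, in the dark at room temperature. The protease (5, 30 or 60 nM final) had been preincubated ~15 minutes with compound; aprotinin as control.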

T1 sequence (P78324 whole entry, looked up): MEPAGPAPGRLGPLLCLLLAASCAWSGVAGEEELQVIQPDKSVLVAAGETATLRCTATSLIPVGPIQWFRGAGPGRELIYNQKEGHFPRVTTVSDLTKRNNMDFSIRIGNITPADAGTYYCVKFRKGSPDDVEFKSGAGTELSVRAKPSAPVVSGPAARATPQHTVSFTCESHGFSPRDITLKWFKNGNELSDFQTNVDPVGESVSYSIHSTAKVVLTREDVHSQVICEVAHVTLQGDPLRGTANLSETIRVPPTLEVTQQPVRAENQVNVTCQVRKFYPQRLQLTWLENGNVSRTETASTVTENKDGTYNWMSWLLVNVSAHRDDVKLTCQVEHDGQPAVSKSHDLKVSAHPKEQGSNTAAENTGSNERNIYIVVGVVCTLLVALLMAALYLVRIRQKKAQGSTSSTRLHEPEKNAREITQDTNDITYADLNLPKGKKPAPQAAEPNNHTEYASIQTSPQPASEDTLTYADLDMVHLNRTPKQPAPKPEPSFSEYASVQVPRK
T1 sequence (Q08722 whole entry, looked up): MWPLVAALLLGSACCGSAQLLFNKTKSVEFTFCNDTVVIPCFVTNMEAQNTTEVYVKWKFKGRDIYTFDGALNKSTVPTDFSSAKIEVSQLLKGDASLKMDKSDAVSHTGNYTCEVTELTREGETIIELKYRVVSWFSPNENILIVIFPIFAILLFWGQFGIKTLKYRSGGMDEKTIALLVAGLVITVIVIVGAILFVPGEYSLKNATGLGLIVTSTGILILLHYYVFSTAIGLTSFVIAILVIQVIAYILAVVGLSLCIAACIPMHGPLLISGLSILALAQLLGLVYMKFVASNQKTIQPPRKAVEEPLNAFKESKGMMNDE
Chain of N-terminal Xaa-Pro-Lys N-methyltransferase 1 (Homo sapiens) (Q9BV86 whole entry, looked up): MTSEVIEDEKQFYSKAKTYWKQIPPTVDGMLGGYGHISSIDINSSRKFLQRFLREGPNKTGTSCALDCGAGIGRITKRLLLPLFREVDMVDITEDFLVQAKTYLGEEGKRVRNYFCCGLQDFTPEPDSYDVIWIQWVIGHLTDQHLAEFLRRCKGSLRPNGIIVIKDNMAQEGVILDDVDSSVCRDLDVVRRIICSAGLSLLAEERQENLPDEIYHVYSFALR
Chain of Lysine-specific demethylase 5B (Homo sapiens) (Q9UGL1 whole entry, looked up): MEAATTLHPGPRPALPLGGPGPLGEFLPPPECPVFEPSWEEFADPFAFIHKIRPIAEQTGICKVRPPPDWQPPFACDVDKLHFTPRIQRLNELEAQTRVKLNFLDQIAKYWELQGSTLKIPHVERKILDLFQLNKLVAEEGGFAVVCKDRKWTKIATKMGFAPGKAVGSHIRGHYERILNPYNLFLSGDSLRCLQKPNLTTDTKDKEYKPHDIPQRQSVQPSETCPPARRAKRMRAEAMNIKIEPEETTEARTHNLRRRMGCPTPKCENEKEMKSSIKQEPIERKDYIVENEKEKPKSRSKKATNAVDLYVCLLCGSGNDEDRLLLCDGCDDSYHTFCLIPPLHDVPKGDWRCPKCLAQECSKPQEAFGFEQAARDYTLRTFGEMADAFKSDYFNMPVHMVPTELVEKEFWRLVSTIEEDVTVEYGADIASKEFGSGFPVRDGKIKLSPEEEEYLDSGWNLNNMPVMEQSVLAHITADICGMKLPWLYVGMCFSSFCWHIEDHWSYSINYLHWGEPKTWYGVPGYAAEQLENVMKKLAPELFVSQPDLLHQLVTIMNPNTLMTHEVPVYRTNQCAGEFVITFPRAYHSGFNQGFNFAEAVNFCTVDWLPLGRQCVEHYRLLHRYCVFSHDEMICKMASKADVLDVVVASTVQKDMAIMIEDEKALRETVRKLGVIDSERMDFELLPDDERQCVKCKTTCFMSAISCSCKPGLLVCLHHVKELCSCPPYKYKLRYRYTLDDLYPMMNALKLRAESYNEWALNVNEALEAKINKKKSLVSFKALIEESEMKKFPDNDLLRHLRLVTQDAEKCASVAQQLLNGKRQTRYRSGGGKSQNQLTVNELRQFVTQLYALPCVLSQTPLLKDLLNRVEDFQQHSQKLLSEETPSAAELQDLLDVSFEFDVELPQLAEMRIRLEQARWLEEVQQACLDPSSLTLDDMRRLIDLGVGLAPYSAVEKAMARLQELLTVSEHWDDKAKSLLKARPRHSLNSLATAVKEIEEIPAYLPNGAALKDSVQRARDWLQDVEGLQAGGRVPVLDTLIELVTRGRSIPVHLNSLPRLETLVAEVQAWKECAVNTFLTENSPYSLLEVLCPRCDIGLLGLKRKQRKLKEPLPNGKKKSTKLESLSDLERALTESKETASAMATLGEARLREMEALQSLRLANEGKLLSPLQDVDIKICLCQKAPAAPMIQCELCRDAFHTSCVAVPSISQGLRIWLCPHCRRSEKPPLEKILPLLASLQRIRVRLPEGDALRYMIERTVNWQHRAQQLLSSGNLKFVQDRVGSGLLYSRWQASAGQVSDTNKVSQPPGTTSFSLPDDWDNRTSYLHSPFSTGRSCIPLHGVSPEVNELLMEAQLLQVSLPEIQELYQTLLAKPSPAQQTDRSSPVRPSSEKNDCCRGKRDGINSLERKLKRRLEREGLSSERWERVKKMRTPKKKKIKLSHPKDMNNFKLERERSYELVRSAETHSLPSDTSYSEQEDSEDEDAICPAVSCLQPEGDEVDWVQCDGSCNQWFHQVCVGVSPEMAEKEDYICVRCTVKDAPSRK
Chain of Parathyroid hormone/parathyroid hormone-related peptide receptor (Homo sapiens) (Q03431 whole entry, looked up): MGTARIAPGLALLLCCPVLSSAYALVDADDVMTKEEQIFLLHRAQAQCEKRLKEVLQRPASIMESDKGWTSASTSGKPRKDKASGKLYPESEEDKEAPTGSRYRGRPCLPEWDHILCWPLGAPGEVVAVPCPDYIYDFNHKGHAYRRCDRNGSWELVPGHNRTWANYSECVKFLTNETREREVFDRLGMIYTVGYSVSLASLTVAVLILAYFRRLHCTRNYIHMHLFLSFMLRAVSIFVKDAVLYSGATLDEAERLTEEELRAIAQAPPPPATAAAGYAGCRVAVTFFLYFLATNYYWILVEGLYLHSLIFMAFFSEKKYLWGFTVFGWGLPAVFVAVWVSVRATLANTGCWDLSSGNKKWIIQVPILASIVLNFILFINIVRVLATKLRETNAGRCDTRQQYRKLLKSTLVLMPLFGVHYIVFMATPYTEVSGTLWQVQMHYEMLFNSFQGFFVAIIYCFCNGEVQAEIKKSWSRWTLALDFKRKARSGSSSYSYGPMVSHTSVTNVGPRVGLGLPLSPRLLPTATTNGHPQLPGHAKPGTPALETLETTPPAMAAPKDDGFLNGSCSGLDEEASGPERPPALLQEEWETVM

O=C1Cc2c([nH]c3ccc(Br)cc23)-c2ccccc2N1
inactive: Potency [1] | Potency [2] | Potency [3] | Potency [4] | Potency [6] | Potency [7]
active: Potency [5] 50.1 µM

O=c1[nH]ccc2c(O)cccc12
inactive: Potency [1] | Potency [2] | Potency [3] | Potency [4]
active: Potency [5] 56.2 µM | Potency [6] 29.9 µM

Cn1c(=O)c2c(nc(/C=C/c3cccc(Cl)c3)n2C)n(C)c1=O
active: Potency [6] 11.9 µM | activity, negative = inhibition [9] -517%
inactive: Potency [1] | Potency [2] | outcome [8] | Potency [3] | Potency [4]

Nc1nc2ccc(Cl)cc2c2nc(-c3ccco3)nn12
active: Potency [4] 6.7 µM | Potency [5] 12.6 µM
inactive: Potency [1] | Potency [2] | outcome [8] | Potency [10] | Potency [11] | Potency [7] | Potency [12] | outcome [13]

CCN(CC)CCCCCCCCOC(=O)c1cc(OC)c(OC)c(OC)c1
inactive: Potency [1] | Potency [2] | outcome [8] | Potency [3] | Potency [4] | Potency [7] | activity, negative = inhibition [9] -10.5%

O=c1onc2cnc3ccccc3n12
inactive: Potency [1] | Potency [2] | Potency [3] | Potency [4]
active: Potency [5] 56.2 µM | Potency [6] 26.7 µM

O=C(O)C1=CC(=C(c2ccc(O)c(C(=O)O)c2)c2ccc(O)c(C(=O)O)c2)C=CC1=O
inactive: Potency [1] | Potency [4]
active: Potency [2] 11.7 µM | Potency [3] 0.464 µM | Potency [5] 25.1 µM | Potency [6] 21.2 µM

N[C@@H](CCCC(=O)O)C(=O)O
inactive: Potency [1] | Potency [2] | Potency [3] | Potency [4] | Potency [5] | Potency [6]

N#C/C(=C\c1ccc(O)c(O)c1)C(=O)NCCc1ccccc1
inactive: Potency [1] | Potency [2] | Potency [3] | Potency [4]
active: Potency [5] 44.7 µM | Potency [6] 2.38 µM

Nc1ccc(-c2ccc3ccccc3n2)cc1
inactive: Potency [1] | Potency [2] | Potency [3] | Potency [4] | Potency [10] | Potency [11] | Potency [14] | outcome [13] | Potency [15]
active: Potency [5] 39.8 µM | Potency [6] 23.8 µM

COc1ccc2c(c1)c(CC(=O)O)c(C)n2Cc1ccc(Cl)cc1
inactive: Potency [1] | Potency [2] | outcome [8] | Potency [3] | Potency [4] | activity, negative = inhibition [9] -5.89%

CCCCCCCC/C=C\CCCCCCCC(=O)NCCc1ccc(O)c(O)c1
active: Potency [6] 7.52 µM | Potency [7] 16.8 µM | Potency [14] 19.6 µM | Potency [12] 1.12 µM | Potency [16] 3.16 µM
inactive: Potency [1] | Potency [2] | Potency [3] | Potency [4] | Potency [5] | activity, negative = inhibition [9] -22.3%

NC/C=C\C(=O)O
inactive: Potency [1] | Potency [2] | Potency [3] | Potency [4] | Potency [5] | Potency [6] | Potency [7] | activity, negative = inhibition [9] 3.97%

CC(C)(CO)Cc1cc(C(C)(C)C)c(O)c(C(C)(C)C)c1
inactive: Potency [1] | Potency [2] | Potency [3] | Potency [4] | Potency [5] | Potency [6] | Potency [7] | activity, negative = inhibition [9] -8.2%

NCCNS(=O)(=O)c1cccc2c(Cl)cccc12
inactive: Potency [1] | Potency [2] | outcome [8] | Potency [3] | Potency [4] | Potency [7] | activity, negative = inhibition [9] -9.52%

CC(C)NCC(O)COc1ccc(CC(N)=O)cc1 (configuration not stated)
inactive: Potency [1] | Potency [2] | outcome [8] | Potency [3] | Potency [5] | Potency [6] | Potency [7] | activity, negative = inhibition [9] -1.35%

Cc1ccc([N+](=O)[O-])cc1S(=O)(=O)N(C)C
inactive: Potency [1] | Potency [2] | Potency [3] | Potency [4] | Potency [5] | Potency [6]

O=C(O)C1=CCCNC1
inactive: Potency [1] | Potency [2] | outcome [8] | Potency [3] | Potency [4] | Potency [7] | activity, negative = inhibition [9] -1.96%

CCCn1c(=O)c2c(ncn2C)n(CCC)c1=O
inactive: Potency [1] | Potency [2] | outcome [8] | Potency [3] | Potency [5] | Potency [6] | Potency [7] | activity, negative = inhibition [9] -2.62%

COc1ccc(-c2cc3ncc(C)n3c(Nc3ncccc3C(N)=O)n2)cc1OC
active: Potency [5] 56.2 µM | Potency [6] 26.7 µM
inactive: Potency [1] | Potency [2] | Potency [3] | Potency [4]

O=c1cc(-c2ccccc2F)[nH]c2cc3c(cc12)OCO3
active: Potency [5] 56.2 µM | Potency [6] 26.7 µM | activity, negative = inhibition [9] -604%
inactive: Potency [1] | outcome [8] | Potency [3] | Potency [4]

C[C@@]1(C2CCCC2)Cc2cc(OCC(=O)O)c(Cl)c(Cl)c2C1=O
inactive: Potency [1] | outcome [8] | Potency [3] | Potency [4] | Potency [5] | Potency [6] | Potency [7] | activity, negative = inhibition [9] -5.03%

NC[C@@H]1O[C@H](c2ccccc2)Cc2c1ccc(O)c2O
inactive: Potency [1] | Potency [2] | Potency [3] | Potency [4] | Potency [7]

Cc1nc(N=Nc2ccc(C(=O)O)cc2)c(COP(=O)(O)O)c(C=O)c1O
inactive: Potency [1] | outcome [8] | Potency [3] | Potency [4] | Potency [5] | activity, negative = inhibition [9] -12.4%

COc1ccc(-c2ccc(N)[n+](CCCC(=O)O)n2)cc1
inactive: Potency [1] | Potency [2] | Potency [3] | Potency [4] | Potency [5] | Potency [6] | activity, negative = inhibition [9] -3.69%

Nc1ccc(N2C(=O)c3ccccc3C2=O)c(Cl)c1
inactive: Potency [1] | Potency [2] | Potency [3] | Potency [4] | Potency [5] | Potency [6] | activity, negative = inhibition [9] -4.03%
